# Bioassay records as filed in PubChem BioAssay.
# Hits are enriched below; roughly 1.1% of the tested compounds scored in any of these assays.
# Shn3 3UTR inh – Schnurri-3 reporter inhibition in Clone20 osteoblasts | AID 588674 | 360,000 tested, 0.52% active | inhibition, % at 12.5 µM | Clone20 osteoblast Shn3 3'UTR firefly luciferase, 24 h;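 active = mean inhibition of at least 75% with every replicate also reaching 75%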;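 also: 0% = median of neutral control wells and 100% = pilot-screen positive control compound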
# Gli-Sufu block – Gli-Sufu pathway antagonism | Sufu-KO-LIGHT fibroblasts, Gli luciferase reporter luminescence | inhibition, % at 5 µM | 340,000 tested, 0.74% active | AID 588413;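 active = inhibition above about 55%, limit read from the data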;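 also: 0% = DMSO-treated cells and 100% = wells with medium but no cells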
# NCOA1 inh – inhibitors of human steroid receptor coactivator 1 (SRC1). Q15788. HEK293 GAL4-SRC1 luciferase reporter, luminescence. inhibition, % at 3.6 µM. 360,000 tested, 0.12% active;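 active = inhibition above the campaign mean plus 3 SD, with each screening campaign given its own cutoff, cut at about 60% in these data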;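 also: 0% = DMSO treated cells and 100% = gossypol at 36 µM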
# NR5A2 inv ag – NR5A2 inverse agonism in reporter assay | O00482 | HEK293T StAR-luciferase reporter, LRH-1 transfected, 24 h | inhibition, % at 3.6 µM | 360,000 tested, 0.13% active;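 active = inhibition above the mean inhibition of all tested compounds plus 3 SD, cut at about 73% in these data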;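 also: 0% = DMSO wells and 100% = reporter-only cells lacking LRH-1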
# SRC3 inh – inhibits human SRC3 coactivator; HEK293 GAL4-SRC3 luciferase reporter, luminescence; 360,000 tested, 0.17% active; AID 588352; inhibition, % at 3.6 µM;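 active = inhibition above a per-campaign cutoff, the mean of all compounds plus 3 SD, cut at about 60% in these data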;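 also: 0% = DMSO-treated cells and 100% = gossypol-treated cells at 36 µM; higher means less SRC3-driven luciferase light from the GAL4 reporter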
# Target sequence (Q9Y6Q9 whole entry, looked up, the tested form may be a part): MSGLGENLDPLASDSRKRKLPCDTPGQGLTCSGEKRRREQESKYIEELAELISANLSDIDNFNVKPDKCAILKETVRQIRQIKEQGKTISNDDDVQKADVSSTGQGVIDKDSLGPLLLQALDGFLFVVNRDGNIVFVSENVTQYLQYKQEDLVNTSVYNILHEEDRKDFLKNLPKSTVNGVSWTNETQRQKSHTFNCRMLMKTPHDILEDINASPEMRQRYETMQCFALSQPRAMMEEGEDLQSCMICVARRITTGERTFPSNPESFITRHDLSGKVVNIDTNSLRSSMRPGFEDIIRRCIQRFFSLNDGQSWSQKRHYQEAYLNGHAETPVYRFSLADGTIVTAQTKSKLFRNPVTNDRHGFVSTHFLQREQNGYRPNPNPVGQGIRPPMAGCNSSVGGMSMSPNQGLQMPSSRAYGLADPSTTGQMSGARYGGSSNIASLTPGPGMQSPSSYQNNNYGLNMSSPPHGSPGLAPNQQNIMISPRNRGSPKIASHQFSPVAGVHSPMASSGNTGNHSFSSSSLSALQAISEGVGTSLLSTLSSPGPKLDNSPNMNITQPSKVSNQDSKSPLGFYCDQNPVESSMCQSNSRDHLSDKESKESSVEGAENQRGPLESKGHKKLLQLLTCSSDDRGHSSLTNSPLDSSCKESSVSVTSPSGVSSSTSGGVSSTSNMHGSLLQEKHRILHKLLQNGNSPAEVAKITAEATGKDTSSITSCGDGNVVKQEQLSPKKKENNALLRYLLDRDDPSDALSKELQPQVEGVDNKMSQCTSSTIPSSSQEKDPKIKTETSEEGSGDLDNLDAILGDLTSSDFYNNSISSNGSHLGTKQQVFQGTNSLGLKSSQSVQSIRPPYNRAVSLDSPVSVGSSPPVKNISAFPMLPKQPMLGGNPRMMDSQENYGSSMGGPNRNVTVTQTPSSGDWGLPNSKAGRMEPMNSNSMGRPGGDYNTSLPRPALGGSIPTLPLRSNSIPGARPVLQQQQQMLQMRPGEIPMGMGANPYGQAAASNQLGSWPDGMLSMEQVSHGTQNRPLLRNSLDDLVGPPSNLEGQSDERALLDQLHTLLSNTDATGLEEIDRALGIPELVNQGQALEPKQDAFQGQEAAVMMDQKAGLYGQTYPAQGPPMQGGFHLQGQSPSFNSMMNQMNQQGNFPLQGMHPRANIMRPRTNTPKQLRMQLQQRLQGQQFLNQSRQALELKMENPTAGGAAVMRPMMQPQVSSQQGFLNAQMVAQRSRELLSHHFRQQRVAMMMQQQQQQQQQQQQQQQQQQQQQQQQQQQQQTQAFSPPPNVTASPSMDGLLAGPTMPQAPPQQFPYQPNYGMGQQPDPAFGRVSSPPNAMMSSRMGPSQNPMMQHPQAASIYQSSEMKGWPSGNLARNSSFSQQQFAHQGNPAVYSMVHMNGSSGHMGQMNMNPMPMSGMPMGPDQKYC
# SRC2 inh – inhibits human steroid receptor coactivator 2 | 370,000 tested, 0.17% active | inhibition, % at 9 µM | AID 651957 | HEK293 GAL4-SRC2 luciferase reporter, luminescence;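 active = inhibition above the mean inhibition of all tested compounds plus 3 SD, set per campaign, cut at about 52% in these data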;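 also: 0% = DMSO treated cells and 100% = cells given Gossypol at 36 µM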
# Gli-Sufu confirm – confirmation of Gli-SUFU pathway antagonists. shares compounds with Gli-Sufu block. Sufu-KO-LIGHT cells, Gli luciferase reporter, luminescence. 2,500 tested, 40% active. inhibition, % at 5 µM;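 active = mean inhibition at 5 µM reaching about 45%, limit read from the data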;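 also: plate controls were DMSO-treated cells for no effect and wells lacking cells for full effect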
# SufuKO cytotox – cytotoxicity counter-screen for Gli-SUFU antagonists; shares compounds with Gli-Sufu block; Sufu-KO-LIGHT cells cytotoxicity, ATP luminescence; cytotoxicity, % at 5 µM; 2,500 tested, 32% active; AID 651994;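 active = mean cytotoxicity at 5 µM above about 25%, limit read from the data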;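 also: cells exposed to compound overnight for roughly 16 to 18 hours; plate controls were DMSO wells with cells for no effect and medium without cells for full effect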
# Wnt3a cs – counter-screen for Gli-SUFU antagonists: Wnt3a reporter inhibition; inhibition, % at 6.25 µM; 2,500 tested, 20% active; shares compounds with Gli-Sufu block; Wnt-LIGHT cells, Wnt3a-driven luciferase reporter, luminescence;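 active = mean inhibition above about 25%, limit read from the data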
# * hit, by the source's call; ? = inconclusive; . = no result given.
SMILES,Shn3 3UTR inh,Gli-Sufu block,NCOA1 inh,NR5A2 inv ag,SRC3 inh,SRC2 inh,Gli-Sufu confirm,SufuKO cytotox,Wnt3a cs
COc1cc(CCC(=O)Nc2ccc(C)c(S(=O)(=O)N3CCCCCC3)c2)cc(OC)c1OC,44,51,0,28,13,29,30,4,-8
CCCN1CCS(=O)(=O)N(Cc2cn(Cc3ccc(Cl)cc3)nn2)C(C(=O)OC)C1 (stereo unspecified),.,.,.,.,.,-5,.,.,.
CSCCC(=O)N(C)CC1CCCN(CCc2cccc(C(F)(F)F)c2)C1 (stereo unspecified),11,22,8,-3,4,17,.,.,.
O=[N+]([O-])c1ccc(N2CCN(C(=S)NCc3ccc(Cl)cc3)CC2)cc1,77,58*,-16,15,17,24,43,8,-57
Cc1cc(C)nc(SCC(=O)Nc2ccnc3ccccc23)n1,?,64*,27,35,34,27,67*,14,41*
CC(C)(C)c1ccc(NC(=O)CON=C(N)c2ccccc2)cc1,5,-1,13,18,12,-30,.,.,.
Nn1c(SCc2ccc([N+](=O)[O-])cc2)nnc1-c1n[nH]c2c1CCC2,.,.,.,.,.,6,.,.,.
CC(C)C(NS(=O)(=O)c1cccc2nsnc12)C(=O)NC1CCCCC1C (stereo unspecified),-3,58*,1,9,1,.,28,4,-9
O=C(NCCN1CCC(Cc2ccccc2)CC1)C1CCCN(S(=O)(=O)c2ccccc2)C1 (stereo unspecified),.,.,.,.,.,16,.,.,.
Cc1ccnc(NC(=O)c2cccc(NC(=O)Cc3ccccc3)c2)c1,-17,95*,-28,-16,-9,-9,3,25*,-16
Cc1cc(C(=O)CN2C(=O)c3ccccc3S2(=O)=O)c(C)n1C(C)C,42,57*,47,38,40,58*,49*,12,44*
O=C(Nc1ccc(F)cc1)Nc1c(-c2ccc(F)cc2)nc2ncccn12,.,.,.,.,.,-25,.,.,.
C=CCN(C(=O)[C@@H](CCCC)[C@@H](O)c1ccc(C(C)=O)cc1)c1ccccc1,.,.,.,.,.,-37,.,.,.
COc1ccc2c(c1)c(CC(=O)OCC(=O)O)c(C)n2C(=O)c1ccc(Cl)cc1,-15,-18,-20,11,-20,0,.,.,.
O=C(Cn1cnc2ccccc21)Nc1cccc(S(=O)(=O)N2CCCC2)c1,?,54,12,17,30,.,53*,14,17
Cn1c(CNC(=O)c2ccco2)nnc1SCC(=O)Nc1ccc(Cl)cc1,6,97*,-2,17,1,-4,24,-9,-12
CC(NC(=O)CCNC(=O)c1ccccc1Cl)C1CC2CCC1C2 (stereo unspecified),-12,55,21,19,14,-6,18,18,-34
Cc1ccc(/C=N/NC(=O)c2c(C)nc3ccc(Br)cn23)cc1,12,45,1,1,-256,6,.,.,.
Cn1c(=O)c2c(nc(CN3CCc4ccccc4C3)n2CC(=O)c2ccccc2)n(C)c1=O,10,16,11,31,23,-2,.,.,.
CCNC(=O)Nc1cc(S(=O)(=O)Nc2ccc(OC)cc2)ccc1N1CCOCC1,72,61*,21,22,22,.,61*,46*,24
COc1ccc(-n2c(-c3ccccc3)nnc2-c2ccc(Cl)cc2)cc1,-2,4,-1,5,-15,-31,.,.,.
CC(C)C(=O)N1CC[C@H]2[C@H](CCCN2Cc2ccc(F)cc2)C1,.,.,.,.,.,20,.,.,.
O=C(OC12CCCN(C1)/C(=C/c1ccc(Cl)cc1)C2)c1ccccc1 (stereo unspecified),.,.,.,.,.,-3,.,.,.
COc1ccc(S[C@]2(C(=O)N3CCOCC3)CC(=O)N(c3ccc(OC)cc3)[C@@H]2c2ccc(OC)cc2)cc1,.,.,.,.,.,-42,.,.,.
COc1cc(N)c(Cc2nccc3cc(OC)c(OC)cc23)cc1OC,-2,22,-5,0,0,-2,.,.,.
